Test results taken from PubChem BioAssay (NCI).
This is part of a sample that, as a whole, favours compounds with a hit. Of some 83,000 tested, about 20% had one in any assay.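 Interpretation: 100, growth as untreated; towards 0, rising growth inhibition; 0, no net growth; 0 to -100, cell death. Compounds scoring below 10 were considered active.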 Unmarked numbers belong to inactive results. Activity calls are given as the source filed them.

Test system: IGROV1 ovarian
Experiment: NCI-60 one-dose screen, 48 h (100 = growth as untreated, 0 = no growth, -100 = all killed)
Settings: 10 µM

In order of rising growth:
1. COc1ccc2c(c1)nc(N)c1c3cccnc3cn21  17.8%
2. O=C1OCC2=C1C(c1cccc(Br)c1)c1cc3c(cc1N2CCO)CCC3 (stereo not drawn)  20.3%
3. COc1cccc(C2C3=C(COC3=O)N(CCO)c3cc(OC)ccc32)c1 (stereo not drawn)  24.3%
4. C=C(Cl)[C@@](Cl)(CBr)CC[C@@H](Br)C(C)(C)Cl  29.6%
5. CCOCCOCCOCCOCCOCCOCCOCCOCCOCCO (tested in a mixture with another compound)  30.2%
6. O=C(CCCCCCC(=O)Nc1cccnc1)NO  31%
7. Cc1cc(C)c(NC(=O)c2sc3nc4c(cc3c2N)C(=O)CCC4)c(C)c1  35.4%
8. CC[C@H](C)C(=O)O[C@H]1CCC=C2C=C[C@H](C)C(CCC3C[C@@H](O)CC(=O)O3)[C@H]21 (stereo partly drawn)  42.5%
9. COc1ccc(OC)c(/C=C/c2nc(SCc3ccccc3)n(-c3ccc(Cl)cc3)n2)c1  43.9%
10. COc1cc(OC)cc(-c2cncn2-c2ccc(-c3nc4cc(OC)cc(OC)c4s3)cc2)c1  56.1%
11. O=C1NC(=O)N(Cc2ccccc2)CC1Br (stereo not drawn)  56.9%
12. COc1ccc(N2C(=O)C3c4[nH]c5ccc(OCc6ccccc6)cc5c4C4CCC(C(C)C)CC4C3C2=O)cc1 (stereo not drawn)  59.6%
13. O=C1ON=[N+](c2ccc(Cc3ccc([N+]4=NOC(=O)C4CN4CCOCC4)cc3)cc2)C1CN1CCOCC1 (stereo not drawn)  62.3%
14. Cc1nc2ccc(CN(C)c3ccc(C(=O)N[C@@H](CCC(=O)O)C(=O)O)s3)cc2c(=O)[nH]1  71.8%
15. COC(=O)[C@@H]1[C@H](O)[C@H](C)[C@H](O)[C@@](C)(O)/C=C\C=C(C)C(=O)Nc2c(C)c(OC(C)=O)c3c(c2O)C(=O)C(C)=C2OCOC(=C23)C(C)=C[C@@](C)(O)[C@H](O)[C@@H](C)[C@H]1OC(C)=O  88.4%
16. O=C(/C=C/c1cc2ccccc2[nH]c1=O)c1ccc2c(c1)OCO2  92.5%
17. CCOC(=O)C1CCc2c(ccc3ccccc23)N1CCC#N (stereo not drawn)  93.5%
18. N#Cc1c(C#N)c(SSc2c(C#N)c(C#N)c(N)n2-c2ccccc2)n(-c2ccccc2)c1N  94.5%
19. CCc1ccc2c(c1)N(CCO)C1=C(C(=O)OC1)C2c1ccccc1 (stereo not drawn)  95.8%
20. COc1ccc(OC)c2c1C(=O)CC2C (stereo not drawn)  100%
21. COc1ccc(N=C2C(=Nc3ccc(OC)cc3)N(c3ccc(N(C)C)cc3)C(=S)N2c2ccc(OC)cc2)cc1  107%
22. CO/N=C(/C(=O)NC1C(=O)N2C(C(=O)O)=C(COC(N)=O)CSC12)c1ccco1 (stereo not drawn)  109%
23. O=C(CNC(=O)OCc1ccccc1)NCC(=O)Oc1ccc([N+](=O)[O-])cc1  109%
24. NC(=O)SCC(=O)Nc1ccc(S(N)(=O)=O)cc1  112%
25. COc1cc(Cc2cc(-c3ccc(Cl)cc3)n[nH]c2=O)ccc1O  112%
26. CCN(CC)CCNC(=O)c1ccc(NC(C)=O)cc1  112%
27. CCCC1(CC(=O)O)OCCc2c1[nH]c1ccccc21 (stereo not drawn)  114%
28. CC1CN(Cc2ccccc2)C(=O)NC1=O (stereo not drawn)  124%

For CN(C)C(=S)N/N=C\C=N/NC(=S)N(C)C, the growth was -59.4% (active).
With CN(C)CCN1C(=O)c2cccc3cc(N)cc(c23)C1=O the growth was -39.9% (active).
CN1CC[C@@H](c2c(O)cc(O)c3c(=O)cc(-c4ccccc4Cl)oc23)[C@@H](O)C1 was tested, and the growth was -37.1% (active).
For Cc1cccc2c(NCCN(C)C)c3cccc(C(=O)NCCN(C)C)c3nc12, the growth was -61% (active).
CC(C)C[C@H](NC(=O)[C@H](Cc1cccc2ccccc12)NS(=O)(=O)c1cccc2cccnc12)B(O)O was tested, and the growth was -64.7% (active).
With COc1cc(NC(=O)CSc2nc3ccccc3c(=O)n2CCc2ccccc2)cc(OC)c1OC the growth was 8.76% (active).
For Nc1ncn(C2OC(CO)C(O)C2O)c(=O)n1 (stereo not drawn), the growth was -39.8% (active).
With CCCCCCCCCCCCCCCCCCOCC(COCCOCC[N+]1(CCCCCC(=O)[O-])CCCC1)Oc1ncccn1 (stereo not drawn) the growth was -15.2% (active).
For C=C(NC(=O)C(=C)NC(=O)c1csc(C2=NC3c4csc(n4)C4NC(=O)c5csc(n5)C(C(C)(O)C(C)O)NC(=O)C5CSC(=N5)/C(=C/C)NC(=O)C(C(C)O)NC(=O)c5csc(n5)C3(CC2)NC(=O)C(C)NC(=O)C(=C)NC(=O)C(=C)NC(=O)C(C(C)C)NC2C=Cc3c(C(C)O)cc(nc3C2O)C(=O)OC4C)n1)C(N)=O (stereo not drawn), the growth was -18.1% (active).
For C/C(=N\Nc1nc2ccccc2s1)c1ccncn1, the growth was -22.2% (active).
